Results filed as inconclusive are left out. A structure can be active in one record and inactive in another. The source made the active and inactive calls. How the source made its calls, unless noted: active means hit-call score of the fitted dose curve at least 0.9, where 1 is the maximum; inactive means score below 0.9.
Tests used:
[1] = read-out: NAD(P)H dehydrogenase [quinone] 1 (NQO1), NQO1 (gene 1728); assay: LTEA_HepaRG_NQO1: Life Technologies and Expression Analysis (LTEA) Assay for NAD(P)H dehydrogenase [quinone] 1 (NQO1) using HepaRG (AID 2283526); conditions: mRNA level, 48 h; actives raise or lower the signal
Summary of the method: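 HepaRG, 48 h post-plating → serum-free induction medium → test chemical 48 h (duplicate, 100 uM top, half-log x8, 0.5% DMSO) → RNA isolation → qRT-PCR, ACTB/GAPDH/POLR2A normalization; bidirectional curve fit vs DMSO baseline.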

[2] = read-out: Nuclear factor erythroid 2-related factor 2 (Homo sapiens) (UniProt Q16236); assay: LTEA_HepaRG_NFE2L2: Life Technologies and Expression Analysis (LTEA) Assay for Nuclear factor erythroid 2-related factor 2 (NFE2L2) Transcription Factor using HepaRG (AID 2283527); conditions: mRNA level, 48 h; actives raise or lower the signal
Summary of the method: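 Differentiated human HepaRG cells in serum-free induction medium were exposed for 48 h to eight concentrations (top 100 uM, half-log dilutions, 0.5% DMSO), in duplicate. NFE2L2 mRNA was quantified by TaqMan qRT-PCR, normalized to ACTB, GAPDH and POLR2A, with bidirectional fitting versus DMSO.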

[3] = read-out: succinate dehydrogenase complex iron sulfur subunit B (SDHB), SDHB (gene 6390); assay: LTEA_HepaRG_SDHB: Life Technologies and Expression Analysis (LTEA) Assay for succinate dehydrogenase complex iron sulfur subunit B (SDHB) using HepaRG (AID 2283528); conditions: mRNA level, 48 h; actives raise or lower the signal
Summary of the method: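 A human HepaRG culture in serum-free induction medium received test chemicals for 48 h over an eight-point range capped at 100 uM. SDHB expression change was quantified by qRT-PCR.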

[4] = read-out: Signal transducer and activator of transcription 3 (Homo sapiens) (UniProt P40763); assay: LTEA_HepaRG_STAT3: Life Technologies and Expression Analysis (LTEA) Assay for Signal transducer and activator of transcription (STAT3) using HepaRG (AID 2283529); conditions: mRNA level, 48 h; actives raise or lower the signal
Summary of the method: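 Differentiated human HepaRG cells in serum-free induction medium were exposed in duplicate for 48 h to eight half-log concentrations up to 100 uM in 0.5% DMSO. STAT3 mRNA was quantified by TaqMan qRT-PCR, normalized to ACTB, GAPDH and POLR2A, and fitted bidirectionally against DMSO.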

[5] = read-out: solute carrier (SLCO1B1), SLCO1B1 (gene 10599); assay: LTEA_HepaRG_SLCO1B1: Life Technologies and Expression Analysis (LTEA) Assay for solute carrier (SLCO1B1) using HepaRG (AID 2283530); conditions: mRNA level, 48 h; actives raise or lower the signal
Summary of the method: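 Differentiated human HepaRG cells, plated 48 h, switched to serum-free induction medium and exposed in duplicate for 48 h to 8 half-log concentrations (top 100 uM) in 0.5% DMSO. SLCO1B1 mRNA by TaqMan qRT-PCR, normalized to ACTB/GAPDH/POLR2A.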

[6] = read-out: sulfotransferase 2A1 (SULT2A1), SULT2A1 (gene 6822); assay: LTEA_HepaRG_SULT2A1: Life Technologies and Expression Analysis (LTEA) Assay for sulfotransferase 2A1 (SULT2A1) using HepaRG (AID 2283531); conditions: mRNA level, 48 h; actives raise or lower the signal
Summary of the method: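 Differentiated human HepaRG cells in serum-free induction medium were exposed for 48 h to eight half-log concentrations (top 100 uM, 0.5% DMSO). SULT2A1 mRNA was measured by qRT-PCR, normalized to ACTB, GAPDH and POLR2A, and fitted bidirectionally against DMSO.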

[7] = read-out: Transforming Growth Factor (TGFA), TGFA (gene 7039); assay: LTEA_HepaRG_TGFA: Life Technologies and Expression Analysis (LTEA) Assay for Transforming Growth Factor (TGFA) using HepaRG (AID 2283532); conditions: mRNA level, 48 h; actives raise or lower the signal
Summary of the method: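 Differentiated human HepaRG cells, plated 48 h then switched to serum-free induction medium, were exposed in duplicate for 48 h to 8-point half-log series from 100 uM in 0.5% DMSO. TGFA mRNA measured by qRT-PCR, normalized to ACTB/GAPDH/POLR2A, bidirectional fit versus DMSO.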

[8] = read-out: Transforming Growth Factor (TGFB1), TGFB1 (gene 7040); assay: LTEA_HepaRG_TGFB1: Life Technologies and Expression Analysis (LTEA) Assay for Transforming Growth Factor (TGFB1) Transporter using HepaRG (AID 2283533); conditions: mRNA level, 48 h; actives raise or lower the signal
Summary of the method: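 Differentiated human HepaRG cells in serum-free induction medium were exposed in duplicate for 48 h to eight concentrations (top 100 uM, half-log steps, 0.5% DMSO). TGFB1 mRNA was quantified by qRT-PCR, normalized to ACTB, GAPDH, POLR2A, and fitted bidirectionally against DMSO.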

TIMP1, TIMP1 (gene 7076) = assay: LTEA_HepaRG_TIMP1: Life Technologies and Expression Analysis (LTEA) Assay for TIMP1 using HepaRG (AID 2283534); conditions: mRNA level, 48 h; actives raise or lower the signal;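 further: TaqMan qRT-PCR signal normalized to ACTB GAPDH and POLR2A housekeeping genes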
Summary of the method: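 Differentiated human HepaRG cells in serum-free induction medium were exposed 48 h to chemicals (8 half-log concentrations, top 100 uM, 0.5% DMSO). TIMP1 mRNA was quantified by TaqMan qRT-PCR, normalized to ACTB/GAPDH/POLR2A; bidirectional fit versus DMSO.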

[9] = read-out: Tumor necrosis factor receptor 1 (TNFRSF1A), TNFRSF1A (gene 7132); assay: LTEA_HepaRG_TNFRSF1A: Life Technologies and Expression Analysis (LTEA) Assay for Tumor necrosis factor receptor 1 (TNFRSF1A) using HepaRG (AID 2283535); conditions: mRNA level, 48 h; actives raise or lower the signal
Summary of the method: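 Differentiated human HepaRG cells were exposed in duplicate for 48 h in serum-free induction medium to eight concentrations (top 100 uM, half-log steps, 0.5% DMSO). TNFRSF1A mRNA was quantified by qRT-PCR, normalized to ACTB, GAPDH and POLR2A, then fitted bidirectionally against DMSO.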

[10] = read-out: Thyroid Hormone Responsive (THRSP), THRSP (gene 7069); assay: LTEA_HepaRG_THRSP: Life Technologies and Expression Analysis (LTEA) Assay for Thyroid Hormone Responsive (THRSP) using HepaRG (AID 2283536); conditions: mRNA level, 48 h; actives raise or lower the signal
Summary of the method: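 Differentiated human HepaRG cells were exposed in duplicate for 48 h in serum-free induction medium to eight concentrations (top 100 uM, half-log steps, 0.5% DMSO). Expression was quantified by TaqMan qRT-PCR, normalized to ACTB, GAPDH and POLR2A, with bidirectional fitting against DMSO.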

[11] = read-out: Cellular tumor antigen p53 (Homo sapiens) (UniProt P04637); assay: LTEA_HepaRG_TP53: Life Technologies and Expression Analysis (LTEA) Assay for Tumor Protein P53 (TP53) using HepaRG (AID 2283537); conditions: mRNA level, 48 h; actives raise or lower the signal
Summary of the method: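 Gain or loss of TP53 mRNA signal is scored relative to 0.5% DMSO after 48 h chemical treatment of HepaRG liver cells, tested in duplicate at eight half-log concentrations up to 100 uM.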

[12] = read-out: UDP glucuronosyltransferase (UGT1A1), UGT1A1 (gene 54658); assay: LTEA_HepaRG_UGT1A1: Life Technologies and Expression Analysis (LTEA) Assay for UDP glucuronosyltransferase (UGT1A1) using HepaRG (AID 2283538); conditions: mRNA level, 48 h; actives raise or lower the signal
Summary of the method: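 Readout is UGT1A1 transcript level by qRT-PCR, normalized to three housekeeping genes, after 48 h chemical treatment of HepaRG cells. Concentrations ran from 100 uM down in half-log steps with 0.5% DMSO, and gain or loss relative to DMSO was fitted.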

[13] = read-out: UDP glucuronosyltransferase (UGT1A6), UGT1A6 (gene 54578); assay: LTEA_HepaRG_UGT1A6: Life Technologies and Expression Analysis (LTEA) Assay for UDP glucuronosyltransferase (UGT1A6) using HepaRG (AID 2283539); conditions: mRNA level, 48 h; actives raise or lower the signal
Summary of the method: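 Human HepaRG cells were dosed for 48 h in serum-free induction medium with 0.5% DMSO vehicle, eight-point half-log series from 100 uM, in duplicate. UGT1A6 mRNA was measured by qRT-PCR, normalized to ACTB, GAPDH, POLR2A, and fitted bidirectionally against DMSO.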

[14] = read-out: X-box binding protein 1 (XBP1), XBP1 (gene 7494); assay: LTEA_HepaRG_XBP1: Life Technologies and Expression Analysis (LTEA) Assay for X-box binding protein 1 (XBP1) using HepaRG (AID 2283540); conditions: mRNA level, 48 h; actives raise or lower the signal
Summary of the method: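 Differentiated human HepaRG cells in serum-free induction medium were exposed in duplicate for 48 h to eight half-log concentrations up to 100 uM in 0.5% DMSO. XBP1 mRNA was quantified by qRT-PCR, normalised to ACTB, GAPDH and POLR2A, with bidirectional fitting against DMSO.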

[15] = LTEA_HepaRG_LDH_cytotoxicity: Cytotoxicity Assessment in the Life Technologies and Expression Analysis (LTEA) Assay (AID 2283563; active means hit-call score of the fitted dose curve at least 0.9, where 1 is the maximum;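 on AC50: LDH activity released into spent culture medium as a marker of cell death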)
Summary of the method: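 Differentiated human HepaRG cells, plated 48 h beforehand, were switched to serum-free induction medium and exposed for 48 h to eight half-log concentrations (top 100 uM) in 0.5% DMSO. LDH was measured in spent medium; activity was fitted relative to DMSO vehicle.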

[16] = ATG_XTT_Cytotoxicity: Cytotoxicity Assessment in the Attagene TRANS-FACTORIAL HepG2 Assay (AID 2283584; active means hit-call score of the fitted dose curve at least 0.9, where 1 is the maximum)
Summary of the method: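 HepG2 human liver cells, transiently transfected with multiple GAL4-UAS reporter units, were dosed and read at 24 h by XTT as cell number. Loss of signal was fitted relative to DMSO negative control baseline.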

[17] = TOX21_p53_BLA_p2_viability: Viability Assessment in the Tox21 HCT-116 p53 Agonism Beta-lactamase Assay, Phase 2 (AID 2283591; active means hit-call score of the fitted dose curve at least 0.9, where 1 is the maximum;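 further: compound exposure lasted 16 h at 37 °C; actives lower the ATP signal meaning cytotoxicity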)
Summary of the method: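 HCT-116 p53-bla cells (4000/well) rested 5 h at 37C, then received compounds in DMSO (217-fold dilution) for 16 h at 37C, 5% CO2. After the CCF4 read, CellTiter-Glo was added; ATP luminescence was read after 30 min at room temperature.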

[18] = target: Cellular tumor antigen p53 (Homo sapiens) (UniProt P04637); assay: TOX21_p53_BLA_p2_ratio: Tox21 HCT-116 p53 Agonism Beta-lactamase Assay, Ratio, Phase 2 (AID 2283592; active means hit-call score of the fitted dose curve at least 0.9, where 1 is the maximum)
Sequence of Cellular tumor antigen p53 (Homo sapiens) (P04637 whole entry, looked up): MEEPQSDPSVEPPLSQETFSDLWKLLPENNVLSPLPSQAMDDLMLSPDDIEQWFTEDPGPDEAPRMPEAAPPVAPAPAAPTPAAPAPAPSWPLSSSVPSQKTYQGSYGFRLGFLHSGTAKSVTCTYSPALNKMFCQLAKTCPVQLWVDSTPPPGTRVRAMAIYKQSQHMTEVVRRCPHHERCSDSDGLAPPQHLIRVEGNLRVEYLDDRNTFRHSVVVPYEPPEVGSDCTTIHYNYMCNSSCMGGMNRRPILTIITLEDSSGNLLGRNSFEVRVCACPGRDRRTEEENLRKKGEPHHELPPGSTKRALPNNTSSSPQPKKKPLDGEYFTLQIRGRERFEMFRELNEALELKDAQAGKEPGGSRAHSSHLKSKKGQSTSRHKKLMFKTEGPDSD
Summary of the method: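 HCT116 cells carrying a p53-responsive beta-lactamase reporter were plated, incubated 5 h at 37C, then dosed with compounds in DMSO (217-fold dilution) for 16 h. CCF4-AM substrate was added for 2 h at room temperature; the 460/530 nm emission ratio gave gain-of-signal activity relative to DMSO.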

[19] = TOX21_p53_BLA_p3_viability: Viability Assessment in the Tox21 HCT-116 p53 Agonism Beta-lactamase Assay, Phase 3 (AID 2283593; active means hit-call score of the fitted dose curve at least 0.9, where 1 is the maximum;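 further: cells exposed to compound for 16 h before reading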)
Summary of the method: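 HCT-116 cells (4000/well) rested 5 h at 37C, then got DMSO compounds by pin tool (217-fold dilution) for 16 h at 37C, 5% CO2. After the bla read, CellTiter-Glo was added and luminescence read at 30 min, room temperature.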

Measured: AC50

Sequence of Signal transducer and activator of transcription 3 (Homo sapiens) (P40763 whole entry, looked up): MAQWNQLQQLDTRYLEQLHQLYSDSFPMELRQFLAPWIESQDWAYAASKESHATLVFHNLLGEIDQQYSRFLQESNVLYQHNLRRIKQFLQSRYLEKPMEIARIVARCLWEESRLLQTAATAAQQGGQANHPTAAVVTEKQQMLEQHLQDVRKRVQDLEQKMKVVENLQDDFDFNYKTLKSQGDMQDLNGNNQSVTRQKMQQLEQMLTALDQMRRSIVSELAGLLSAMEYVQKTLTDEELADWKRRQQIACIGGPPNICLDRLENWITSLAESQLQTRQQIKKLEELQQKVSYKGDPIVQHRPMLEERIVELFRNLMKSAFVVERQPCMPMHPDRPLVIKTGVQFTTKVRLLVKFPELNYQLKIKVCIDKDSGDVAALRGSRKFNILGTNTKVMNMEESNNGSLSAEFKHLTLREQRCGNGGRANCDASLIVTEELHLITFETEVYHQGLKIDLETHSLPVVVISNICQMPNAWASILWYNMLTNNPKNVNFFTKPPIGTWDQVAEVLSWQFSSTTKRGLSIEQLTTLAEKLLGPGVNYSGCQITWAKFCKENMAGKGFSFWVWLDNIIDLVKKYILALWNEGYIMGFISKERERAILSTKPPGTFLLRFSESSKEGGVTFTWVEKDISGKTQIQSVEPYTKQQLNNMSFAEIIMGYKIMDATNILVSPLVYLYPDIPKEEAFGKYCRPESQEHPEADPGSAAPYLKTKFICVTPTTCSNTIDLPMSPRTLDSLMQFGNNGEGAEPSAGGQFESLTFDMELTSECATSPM
Sequence of Nuclear factor erythroid 2-related factor 2 (Homo sapiens) (Q16236 whole entry, looked up): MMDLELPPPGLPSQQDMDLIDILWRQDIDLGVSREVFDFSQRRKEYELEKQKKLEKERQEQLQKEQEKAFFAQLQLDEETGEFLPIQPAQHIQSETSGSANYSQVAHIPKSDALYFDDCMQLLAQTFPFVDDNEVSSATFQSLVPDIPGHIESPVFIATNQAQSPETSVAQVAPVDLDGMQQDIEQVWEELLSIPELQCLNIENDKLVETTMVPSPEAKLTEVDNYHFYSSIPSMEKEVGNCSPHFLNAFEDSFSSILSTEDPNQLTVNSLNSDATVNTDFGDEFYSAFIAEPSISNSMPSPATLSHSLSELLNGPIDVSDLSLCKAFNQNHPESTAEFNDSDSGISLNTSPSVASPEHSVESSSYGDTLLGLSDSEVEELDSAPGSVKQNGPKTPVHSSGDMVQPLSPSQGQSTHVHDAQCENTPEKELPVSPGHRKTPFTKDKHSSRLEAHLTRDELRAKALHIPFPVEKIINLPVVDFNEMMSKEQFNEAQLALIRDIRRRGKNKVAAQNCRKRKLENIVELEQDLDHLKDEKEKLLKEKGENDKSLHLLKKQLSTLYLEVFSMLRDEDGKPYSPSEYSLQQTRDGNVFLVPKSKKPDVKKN

CC(C)NC(=O)N1CC(=O)N(c2cc(Cl)cc(Cl)c2)C1=O
active: [2] 13.1 µM | [4] 5.78 µM | [5] 15.6 µM | [6] 13.1 µM | [10] 50 µM | [12] 4.3 µM | [14] 14.8 µM
inactive: [1] | [3] | [7] | [8] | TIMP1, TIMP1 (gene 7076) | [9] | [11] | [13] | [15] | [16] | [17] | [18] | [19]

CNC(=O)N(C)c1nnc(C(C)(C)C)s1
inactive: [1] | [2] | [3] | [4] | [5] | [6] | [7] | [8] | TIMP1, TIMP1 (gene 7076) | [9] | [10] | [11] | [12] | [13] | [14] | [15] | [17] | [18]

N#Cc1c(Cl)cccc1Cl
inactive: [1] | [2] | [3] | [4] | [5] | [6] | [7] | [8] | TIMP1, TIMP1 (gene 7076) | [9] | [10] | [11] | [12] | [13] | [14] | [15]

C=C(C)CN(CC)c1c([N+](=O)[O-])cc(C(F)(F)F)cc1[N+](=O)[O-]
active: [12] 50 µM
inactive: [1] | [2] | [3] | [4] | [5] | [6] | [7] | [8] | TIMP1, TIMP1 (gene 7076) | [9] | [10] | [11] | [13] | [14] | [15] | [16] | [17] | [18] | [19]

Cc1c(COC(=O)[C@@H]2[C@H](/C=C(\Cl)C(F)(F)F)C2(C)C)cccc1-c1ccccc1
inactive: [1] | [2] | [3] | [4] | [5] | [6] | [7] | [8] | TIMP1, TIMP1 (gene 7076) | [9] | [10] | [11] | [13] | [14] | [15] | [17] | [18] | [19]
active: [12] 11.7 µM | [19] 25.8 µM

OC(c1ccc(Cl)cc1)(c1ccc(Cl)cc1)C(Cl)(Cl)Cl
inactive: [3] | [4] | TIMP1, TIMP1 (gene 7076) | [10] | [18]
active: [1] 93 µM | [2] 71 µM | [5] 81.6 µM | [6] 93.9 µM | [7] 70.5 µM | [8] 50 µM | [9] 50 µM | [11] 50 µM | [12] 85.3 µM | [13] 79.3 µM | [14] 82.1 µM | [15] 74.3 µM | [17] 77.9 µM | [19] 38.8 µM

CCOc1cc(C(C)(C)C)ccc1C1COC(c2c(F)cccc2F)=N1 (stereo not drawn)
inactive: [1] | [2] | [3] | [4] | [5] | [7] | [8] | TIMP1, TIMP1 (gene 7076) | [9] | [10] | [13] | [14] | [15]
active: [6] 8.25 µM | [12] 8.48 µM

— PubChem BioAssay (EPA / NIEHS)
